BAZ2B inh – qHTS Assay for Inhibitors of BAZ2B | Bromodomain adjacent to zinc finger domain protein 2B (Homo sapiens), Q9UIF8 | AlphaScreen BAZ2B-H3K14Ac peptide displacement | Potency, µM (series often up to 114 µM), without a hit: top-dose activity change, negative = inhibition, usual class: inhibitors | hit rate 4.4% among 360,000; note: % is set by controls: 0 for no effect and ±100 for the full control effect; nearly all actives have a fitted effect of over 60% in size
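Protein-peptide AlphaScreen: BAZ2B 50 nM, b-H3K14Ac 50 nM, 1x PBS pH 7.4 + 0.01% Tween-20. Preincubation 30 min RT; cpd 30 min RT (top 110 uM); beads 20 min RT, light-protected.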
HP1b chromo inh – HTS for Inhibitors of HP1-beta Chromodomain Interactions with Methylated Histone Tails; Chromobox protein homolog 1 (Homo sapiens), P83916; AlphaScreen HP1-beta / biotin-H3K9me3 peptide binding; Potency, µM (doses to about 114 µM), for the others: at the top dose activity change, negative = inhibition, actives largely listed as inhibitors; hit rate 0.56% among 390,000; note: nearly all actives have a fitted effect of over 70% in size
Target sequence (P83916 whole entry, looked up): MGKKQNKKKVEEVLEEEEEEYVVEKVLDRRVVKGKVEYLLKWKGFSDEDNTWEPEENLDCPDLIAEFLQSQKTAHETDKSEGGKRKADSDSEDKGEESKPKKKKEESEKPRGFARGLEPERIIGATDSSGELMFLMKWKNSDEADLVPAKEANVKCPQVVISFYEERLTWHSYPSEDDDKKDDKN
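Compound inhibition of the preformed complex between 50 nM HP1-beta and 50 nM biotinylated H3K9me3 peptide was read by AlphaScreen. Buffer was PBS pH 7.4 with 0.01% Tween-20. Incubations ran 30 min at room temperature, with 10 ug/mL donor/acceptor beads.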
JMJD2A Tudor inh – qHTS Assay for Inhibitors of JMJD2A-Tudor Domain | Lysine-specific demethylase 4A (Homo sapiens), O75164 | AlphaScreen JMJD2A-Tudor / H3K4me3 peptide binding | Potency, µM (titrated, usually from 114 µM), without a hit: top-dose activity change, negative = inhibition, hits mostly inhibitors | hit rate 4.4% among 390,000; note: % is set by controls: 0 for no effect and ±100 for the full control effect; nearly all actives have a fitted effect of over 50% in size
GLS inh – qHTS for Inhibitors of Glutaminase (GLS); Potency, µM (doses to about 45.5 µM), for inactives: top-dose activity change, negative = inhibition, actives largely listed as inhibitors; GLS enzymatic activity, qHTS titration; hit rate 0.21% among 410,000; note: % is set by controls: 0 for no effect and ±100 for the full control effect
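Coupled fluorescence readout: glutamate oxidase/HRP/Amplex Red detect glutamate formed by hKGA from L-glutamine (1 mM solution added). Buffer 45 mM KH2PO4 pH 8.2, 0.02% Tween-20; reads at t0 and 30 min RT.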
G9a block – qHTS Assay for Inhibitors of Histone Lysine Methyltransferase G9a. Histone-lysine N-methyltransferase EHMT2 (Homo sapiens), Q96KQ7. G9a H3K9 monomethylation, AlphaScreen, 2 h. Potency, µM (highest dose often 102 µM), for the others: at the top dose activity, negative = inhibition, usual class: inhibitors. hit rate 8.8% among 350,000; note: % is set by controls: 0 for no effect and ±100 for the full control effect; nearly all actives have a fitted effect of over 75% in size
Target sequence (Q96KQ7 913-1193 limits assumed): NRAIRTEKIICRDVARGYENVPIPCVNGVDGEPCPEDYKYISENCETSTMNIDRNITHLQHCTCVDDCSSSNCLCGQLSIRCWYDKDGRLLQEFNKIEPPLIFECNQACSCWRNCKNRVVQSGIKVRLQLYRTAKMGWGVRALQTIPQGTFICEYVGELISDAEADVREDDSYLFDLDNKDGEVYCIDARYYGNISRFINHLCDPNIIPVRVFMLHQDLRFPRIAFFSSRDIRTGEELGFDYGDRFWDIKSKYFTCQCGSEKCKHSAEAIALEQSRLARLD
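AlphaScreen detection with an anti-monomethyl H3K9 antibody quantified product after a 2 h room-temperature reaction containing 500 nM biotinylated H3K9 peptide, 20 µM SAM and 20 nM enzyme, which had been preincubated 15 min with compound.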
* hit, by the source's call; u = inconclusive; x = not tested or not shown; ! = not active in a repeat; [ ] = dose if it differs, or a comment. An excerpt weighted towards active compounds, which were near 10% of everything screened. Calls come from the whole dose curve; as a rule, active = well fitted curve in the direction sought with a large enough effect; inconclusive = small, poorly fitted or top-dose-only effect, or another doubt; inactive = no such curve, though single readings can be large; an effect the other way counts as inactive or inconclusive. Potency is the fitted concentration of half-maximal effect.

SMILES	BAZ2B inh	HP1b chromo inh	JMJD2A Tudor inh	GLS inh	G9a block
O=C(NC(c1ccccc1)c1cc(Cl)c2cccnc2c1O)c1cccnc1 (stereo not given)	0.7%	x	x	x	-24.0%[59 µM]
COc1ccc(NC(=O)C/C(C)=N/NC(=O)C(=O)NC2CCCCC2)c(OC)c1	-14.5%	39.5%	-5.4%	1.9%	15.8µM*
O=C(CCN1C(=O)c2cccc([N+](=O)[O-])c2C1=O)Nc1nccs1	-7.7%	11.2%	-22.3%	4.1%	39.8µM*
CCCCS(=O)(=O)c1sc2nc(C)cc(C)c2c1N	2.8%	44.0%	-10.5%	11.0%	u
Cc1cccc(OCC(=O)Nc2ccc(N3CCCC3)cc2)c1C	x	-23.5%	u	u	28.2µM*
CSc1ccc(/C=N/N2CCN(Cc3ccccc3)CC2)cc1	12.6µM*	44.7µM*	44.7µM*	3.2%	x
CCC(=O)Nc1ccc(C(=O)NNC(=O)C2CCCCC2)cc1	-1.7%	49.4%	-7.6%	-2.5%	44.7µM*
Cn1nc(-c2ccc(NCCO)c([N+](=O)[O-])c2)c2ccccc2c1=O	-27.9%	16.6%	-17.5%	1.9%	-33.0%
CCc1ccc2c(COn3nnc4ccc(S(=O)(=O)N(C)C)cc43)cc(=O)oc2c1	15.3%	14.1%	-18.2%	-0.3%	12.8%[59 µM]
C/C(=N/NC(=O)c1ccc2c(c1)OCO2)c1cccc(NC(=O)C(C)(C)C)c1	9.1%	41.5%	-22.8%	-5.0%	2.9%
COc1ccc(S(=O)(=O)N2CCOCC2)cc1NC(=O)c1cc2ccccc2o1	3.2%	10.5%	-26.8%	4.5%	44.7µM*
Fc1ccccc1Nc1n[nH]c(=S)s1	50.1µM*	44.7µM*	2.82µM*	-8.8%	2.82µM*
C/C=C/c1ccc(OC(C)=O)c(OC)c1	6.3%	13.9%	-16.7%	-1.6%	-6.7%
CN1CCC(N(C)S(=O)(=O)c2ccc(NC(=O)COc3ccc(F)cc3)cc2)CC1	u	2.7%	-20.3%	2.4%	11.2µM*
COc1ccccc1N1CCN(C(=O)Oc2ccccc2)CC1	8.0%	31.0%	-8.3%	10.0%	-32.1%[12.7 µM]
Cc1[nH][nH]c(=O)c1C(c1c(C)[nH][nH]c1=O)c1cn(Cc2ccc(Cl)c(Cl)c2)c2ccccc12	28.2µM*	u	50.1µM*	21.0%	8.91µM*
O=S(=O)(c1ccc(N2CCOCC2)c(Cl)c1)N1CCOCC1	0.6%	30.6%	-5.5%	-4.5%	2.8%
Cc1c(CN2CCCCC2)c(O)n(CCCO)c(=O)c1C#N	-8.2%	22.6%	-17.1%	12.2%	44.7µM*
COc1ccc(CN2CCc3nc(SCC(=O)Nc4cc(C)cc(C)c4)[nH]c(=O)c3C2)cc1	-1.0%	41.9%	-0.3%	-6.3%	u
O=C(NC(=S)N1CCCCCC1)c1ccccc1	u	37.1%	-16.3%	5.2%	x
Cc1ccc(C(=O)Nc2ccc(N3CCOCC3)nc2N2CCOCC2)cc1	-1.4%	18.7%	-7.8%	1.12µM*	4.4%
Cc1ccc(-c2cc(C(=O)O)c3cc(Br)ccc3n2)s1	u	15.1%	-18.1%	0.9%	39.8µM*!
CCOc1ccccc1CN(CCc1ccc2c(c1)OCO2)Cc1cccc(OC)c1OC	50.1µM*	u	4.47µM*	2.0%	2.51µM*
O=C1c2cccnc2C(Nc2ccc(Br)cc2)N1Cc1cccs1 (stereo not given)	x	9.4%	u	23.8%	50.1µM*
COC(=O)c1ccccc1S(=O)(=O)NNC(=O)Nc1ccccc1	-2.1%	-22.5%	2.1%	2.3%	-8.5%[2.33 µM]
SMILES	BAZ2B inh	HP1b chromo inh	JMJD2A Tudor inh	GLS inh	G9a block
c1ccc(CCSc2nccn2-c2ccccc2)cc1	39.8µM*	u	u	8.7%	44.7µM*
COc1ccc(-c2nc3ccccc3[nH]2)cc1	8.8%	28.6%	-3.6%	4.1%	8.6%
COCCN1C(=O)C(=O)/C(=C(/O)c2ccc3c(c2)OCCO3)C1c1ccc(C(=O)OC)cc1 (stereo not given)	u	-7.8%	44.7µM*	13.4%	u
Cn1c(=O)c2[nH]c(CCCCCCCCc3nc4ccccc4[nH]3)nc2n(C)c1=O	x	29.3%	-12.3%	0.3%	x
CN1CCc2c(sc(NC(=O)c3ccc([N+](=O)[O-])o3)c2C(N)=O)C1	35.5µM*	-29.6%	u	6.8%	35.5µM*
CCCCCCC1CC(/C(C)=N\NC(N)=O)OC1=O (stereo not given)	-2.6%	14.2%	-12.5%	9.1%	-13.3%
Cc1ccc(C(=O)OCC(=O)N(C)C2CCS(=O)(=O)C2)cc1S(=O)(=O)N1CCOCC1 (stereo not given)	-0.7%	15.0%	-12.3%	6.0%	-27.8%[59 µM]
Clc1cccc(OCCN2CCCC2)c1	-0.6%	26.2%	-9.5%	3.7%	u
Nc1cc(Cl)ccc1N1CCCC1	u	-15.8%	u	0.0%	14.1µM*
C=CCNC(=O)C1CC(=O)N(c2ccc(OCC(=O)Nc3ccc(Cl)cc3)cc2)C1 (stereo not given)	2.7%	9.2%	70.8µM*	-7.7%	11.1%
Cc1ccc2cc(S(=O)(=O)NCCC(=O)O)ccc2c1	-22.9%	21.5%	-6.6%	5.7%	7.4%
COc1ccc2nc(SCC(=O)NC3CCCCC3)[nH]c2c1	-3.8%	8.7%	-4.1%	15.3%	17.7%
O=C(NCC1CCCO1)c1ccc(C(=O)NCC2CCCO2)cc1 (stereo not given)	-1.8%	33.1%	-10.1%	-6.1%	u
Cc1ccc(SC[C@H](Cc2ccccc2)N2CCN(CC(C)C)CCC2=O)cc1	19.4%	76.9%	8.5%	-2.7%	3.9%[12.7 µM]
O=C(N/N=C/c1cc(Cl)ccc1O)c1ccncc1	20µM*	-11.3%	u	-20.0%	61.9%[12.7 µM]
O=[N+]([O-])c1ccc(C(=Nc2cccc3ccccc23)N2CCOCC2)cc1	50.1µM*	u	u	-6.7%	44.7µM*
O=C(/C=C/c1ccccc1Cl)NC1CCCCC1	-2.8%	15.7%	2.2%	0.1%	60.3%
COc1ccccc1C1/C(=C(\O)c2ccc3c(c2)OCCO3)C(=O)C(=O)N1CCCn1ccnc1 (stereo not given)	u	17.4%	-28.8%	-5.2%	39.8µM*
Cc1cc(C)cc(NC(=O)CSc2nc3c([nH]c4ccccc43)c(=O)n2-c2ccc(F)cc2)c1	18.8%	33.7%[57 µM]	-6.1%	-6.5%	-19.2%[59 µM]
